Compound activity (PubChem)
Mdm2-MdmX inh: human Mdm2/MdmX binding inhibition; O15151+Q00987; SaOS-2 split-luciferase Mdm2/MdmX complementation, luminescence; inhibition, % at 8 µM; 330,000 tested, 3% active; AID 485346;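 active means inhibition of at least 50% at 8 µM in the primary screen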
CF NFkB block: cystic fibrosis NF-kB activation inhibition | KKLEB NF-kB-GFP reporter, PAF-induced, GFP fluorescence overnight | inhibition, % at 5 µM | 360,000 tested, 0.86% active;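 active means at least 50% inhibition at 5 µM, scaled per plate between neutral and stimulator controls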;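 further: PAF is a Pseudomonas aeruginosa culture filtrate used as stimulus; plate controls were PAF-stimulated DMSO wells for no effect and unstimulated DMSO wells for full effect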
ABHD5 PLIN5 PPI: blocks binding of human ABHD5 to perilipin-5. 360,000 tested, 0.78% active. inhibition, % at 4 µM. Q00G26+Q8WTS1. Split G. princeps luciferase complementation, luminescence, 4 h;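 active means inhibition above the mean inhibition across every tested compound plus 3 SD, cut at about 22% in these data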;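 further: 0% = DMSO only wells and the 100% control is not disclosed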
Peg3 prom inh-1: Peg3 promoter activity inhibition; HeLa PEG-Prom luciferase reporter, luminescence, overnight; inhibition, % at 20 µM; 360,000 tested, 1.7% active;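 active means inhibition of at least 50% at 20 µM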
HIF-2a block: HIF-2a inhibition | 786-0 RCC cells HIF-2a reporter, luciferase luminescence, overnight | inhibition, % at 18.8 µM | 360,000 tested, 0.72% active | AID 624352;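 active means inhibition of the luminescence signal of 40% or more relative to plate controls, in a single-dose primary screen at 18.75 µM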
KKLEB tox: reduces viability of KKLEB cystic fibrosis airway cells. KKLEB CF airway cells viability, ATPlite luminescence, overnight; stronger effect = lower value; cells stimulated with P. aeruginosa culture filtrate. 360,000 tested, 0.36% active. activity change (cytotoxicity), % at 5 µM;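 active means corrected activity change at or below -50% at 5 µM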
Mdm2 MdmX conf-1: human Mdm2/MdmX binding inhibition, confirmed. luminescent assay. inhibition, % at 8 µM. 10,000 tested, 55% active. AID 489028. shares compounds with Mdm2-MdmX inh
Full FLuc ctr: full-length luciferase inhibition in Mdm2/MdmX counter-screen; SaOS-2 full-length luciferase counterscreen, luminescence; 6,200 tested, 77% active; inhibition, % at 8 µM; shares compounds with Mdm2-MdmX inh;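 active means mean inhibition at 8 µM reaching about 37%, which flags the compound as non-specific, limit read from the data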;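 further: p53-null SaOS-2 cells with luciferase driven by a doxycycline-inducible promoter; compound on cells about two nights before reading with doxycycline added after day one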
Peg3 prom inh-2: confirmation of Peg3 promoter inhibitors; HeLa PEG-Prom luciferase reporter, luminescence, overnight; shares compounds with Peg3 prom inh-1; 1,300 tested, 84% active; AID 602417; inhibition, % at 20 µM;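 active means at 20 µM dose, 40% or more inhibition averaged across four replicates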
CF NFkB inh conf: CF NF-kB inhibition confirmation, single concentration. shares compounds with CF NFkB block. KKLEB CF airway cells, PAF-induced NF-kB-GFP fluorescence, overnight. inhibition, % at 5 µM. 1,300 tested, 64% active. AID 602472;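 further: stimulus PAF is a Pseudomonas aeruginosa filtrate and not platelet activating factor; plate controls were DMSO wells with stimulus for no effect and unstimulated DMSO wells for full effect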
Mdm2 MdmX conf-2: confirmation of inhibitors of human Mdm2/MdmX interaction, set 2 | shares compounds with HIF-2a block | AID 504601 | inhibition, % at 8 µM | SaOS-2 split-luciferase Mdm2/MdmX complementation, luminescence | 740 tested, 99% active;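 active means mean inhibition of the luminescence signal across two replicates at or above 26 percent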
HIF-2a inh conf: HIF-2a inhibition, single concentration confirmation; 1,800 tested, 56% active; AID 651580; inhibition, % at 18.8 µM; 786-0 RCC cells, HIF-2a luciferase reporter luminescence, overnight; shares compounds with HIF-2a block;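 active means mean inhibition across four replicates of at least 40 percent at the single tested concentration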
HIF-1a counter: counter-screen for HIF-2a inhibitors: HIF-1a inhibition in MiaPaCa-2 cells. inhibition, % at 18.8 µM. MiaPaCa-2 HIF-1a luciferase reporter, desferoxamine, overnight. shares compounds with HIF-2a block. AID 651589. 1,800 tested, 72% active;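 active means mean inhibition of the reporter signal across four replicates at the single tested dose of 50% or more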
Active calls of the source: *; / = not tested or not shown; ! = a repeat was not active. Hits are enriched below; roughly 4.6% of the tested compounds scored in any of these assays. Unless noted, no stated cut-off is given here; in the data, active means inhibition above about 40%; inactive means the rest.

SMILES	Mdm2-MdmX inh	CF NFkB block	ABHD5 PLIN5 PPI	Peg3 prom inh-1	HIF-2a block	KKLEB tox	Mdm2 MdmX conf-1	Full FLuc ctr	HIF-2a inh conf	HIF-1a counter	others
O=C(CN1C(=O)c2ccccc2S1(=O)=O)c1ccccc1Cl	58*	12	-2	41	48*	-7	55*	82*	75*	68*
CN(C)CCNC(=O)C1(C)Cc2c(-c3cccc(C(F)(F)F)c3)ccnc2O1 (stereo not drawn)	/	12	4	7	5	2	/	/	/	/
COc1ccc(C(CNC(=O)C(CCSC)NC(=O)c2ccccc2OC)N2CCCCC2)cc1 (stereo not drawn)	39	-9	-1	-3	11	8	/	/	/	/
Cc1ccc(-c2nc(-c3ccccn3)no2)cc1	86*	-6	17	96*	87*	-73*	86*	53*	95*	94*	Peg3 prom inh-2=89*;Mdm2 MdmX conf-2=95*
CC(=O)c1ccc(OCc2cc(C(=O)N(C)CCOc3ccc(C)cc3)no2)cc1	-68	-17	0	-280	-243	8	/	/	/	/
COc1ccc(-c2cc(=O)oc3cc(OC(=O)C4CCCCC4)c(Cl)cc23)cc1	75*	88*	-2	16	16	-16	84*	52*	/	/	CF NFkB inh conf=93*;Mdm2 MdmX conf-2=91*
O=C(NC1=NCCS1)C1COc2ccccc2O1 (stereo not drawn)	80*	5	4	106*	83*	-14	81*	34	90*	85*	Peg3 prom inh-2=82*
CC(C)(C)n1nc(-c2ccc(Cl)cc2)c2c(N)ncnc21	81*	46	-11	69*	63*	4	63*	38*	43*	80*
O=C(CCC1COc2ccccc2O1)Nc1ccc(Cl)cn1 (stereo not drawn)	67*	60*	10	27	-159	-14	45*	84*	/	/	CF NFkB inh conf=48*
O=C(NCCc1ccccc1)c1ccc2c(c1)OCCO2	84*	-47	-6	105*	84*	-27	85*	28	91*	95*	Peg3 prom inh-2=90*
COCC1OC(OC(C)C(O)c2cnc3nc(N)[nH]c(=O)c3n2)C(O)C(OC)C1O (stereo not drawn)	/	1	2	16	11	-11	/	/	/	/
CCCC(=O)NC(c1ccccc1)c1ccc2cccnc2c1O (stereo not drawn)	79*	-9	18	53*	6	0	89*	49*	/	/	Peg3 prom inh-2=63*;Mdm2 MdmX conf-2=80*
Cc1cc(N/N=C/c2ccc(F)cc2)nc(NCc2ccccc2)n1	36	10	-8	-50	-48	-17	/	/	/	/
Cc1ccc(C(=O)CN2C(=O)c3ccccc3S2(=O)=O)cc1	98*	-8	-3	81*	87*	3	96*	23	87*	82*	Peg3 prom inh-2=79*
CN(C)c1ccc(Nc2ncnc3ccc(Br)cc23)cc1	78*	73*	-1	0	-14	-10	68*	37*	/	/	CF NFkB inh conf=93*
O=C(Nc1ccc(S(=O)(=O)N2CCCC2)cc1)c1ccc([N+](=O)[O-])o1	67*	83*	8	97*	77*	-15	31	/	50*	94*
COC(=O)Cc1ccc(NC(=O)c2ccc(C(C)(C)C)cc2)cc1	66*	5	-13	-44	90*	-8	55*	29	94*	40
CCOc1cc(NC(=O)CCl)c(OCC)cc1NC(=O)CCl	96*	18	-3	50*	23	-31	80*	60*	/	/	Mdm2 MdmX conf-2=103*
Clc1ccc(-n2nnc(-c3nccs3)n2)cc1Cl	-130	-30	-5	-201	-203	-2	/	/	/	/
CNC(=O)C[C@H]1C(=O)N(c2ccccc2)C[C@@H]1CSC	/	-8	7	-14	12	10	/	/	/	/
O=C1C=CC(=C(c2ccc(O)cc2)c2ccc(O)cc2)C=C1	91*	32	78*	85*	85*	5	70*	45*	81*	107*
COc1ccc(C(=O)c2ccc(Cl)cc2)c2ccccc12	38	-2	-1	22	14	-1	/	/	/	/
C=CCN1C(=O)C(=Cc2ccc3c(c2)CCC3)SC1=S	/	-2	-16	-103	-82	-1	/	/	/	/
C=CCN1C(=O)c2ccc(C(=O)NCCc3ccc(OC)c(OC)c3)cc2C1=O	12	-6	-4	1	19	-3	/	/	/	/
Cc1ccc(C(=O)OCC(=O)c2cc(C)n(CC3CCCO3)c2C)cc1 (stereo not drawn)	10	-1	-1	-262	-92	5	/	/	/	/
CCOC(=O)C1=CNS(=O)(=O)NC1c1ccccc1 (stereo not drawn)	5	-2	2	11	-1	3	/	/	/	/
Cc1csc(CN(C)C(=O)CC2C(=O)NCCN2Cc2ccc(F)c(F)c2)n1 (stereo not drawn)	-1	9	5	8	4	-2	/	/	/	/
Oc1c(Br)cc(Cl)cc1C=Nc1ccc(N2CCOCC2)cc1	31	30	-40	9	9	9	/	/	/	/
Cc1cc(N2CCN(C(=O)c3ccoc3)CC2)n2nc(-c3ccccc3)cc2n1	/	-22	-2	8	6	4	/	/	/	/
CC(=O)n1cc(N(C(=O)CCl)c2ccc(C)cc2)c2ccccc21	99*	93*	11	109*	56*	-103*	100*	52*	/	/	Peg3 prom inh-2=101*;Mdm2 MdmX conf-2=103*
